Experimental data as given in PubChem BioAssay (NCI).
“And” between values parts separate entries of the source, which are not always exact repeats. Equal entries are not always repeated. This is part of a sample that, as a whole, favours compounds with a hit. Of some 83,000 tested, about 20% had one in any assay.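 48-hour exposure, single concentration, 96-well plates; percent growth endpoint where 0 means no net growth. Active: below 10.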 A number with no mark means an inactive call. The source made the active and inactive calls.

System: MDA-MB-468 breast
Assay: NCI-60 one-dose screen, 48 h (100 = growth as untreated, 0 = no growth, -100 = all killed)
Conditions: 10 µM unless noted

Row | Compound | growth
1 | Oc1c(CCl)cc(Cl)cc1CCl | 113%
2 | CCC(Br)(CC)C(=O)NC(N)=O | 97.7%
3 | COc1ccc(/C=C\c2cc(OC)c(OC)c(OC)c2)cc1OCC(=O)Nc1nc2ccc(C(F)(F)F)cc2s1 | 1.38% (active)
4 | O=S(=O)(F)c1ccc(Cl)cc1 | 121%
5 | CCOC(=O)[C@@H](C)C[C@H](Cc1ccccc1)NC(=O)c1csc([C@@H](C[C@H](C(C)C)N(C)C(=O)[C@H](CC)NC(=O)[C@H]2CCCCN2C)OC(C)=O)n1 | 32.5%
6 | CCOC(=O)CCN(C)C1=Nc2ccc(Cl)cc2C(c2ccccc2)=[N+]([O-])C1 | 93.7%
7 | COc1ccc(/C(C)=C(\c2ccc(OCCN3CCOCC3)cc2)c2ccc(OC(=O)Cc3ccccc3)cc2)cc1 | 104%
8 | CN=C(NN)NN | 112%
9 | O=C(O)c1ccccc1N(CCO)CCCl | 95.1%
10 | COC(=O)[C@@H](C)C[C@H](Cc1cn(C)c2ccccc12)NC(=O)c1csc([C@@H](C[C@H](C(C)C)N(C)C(=O)[C@@H](NC(=O)[C@H]2CCCCN2C)C(C)C)OC(C)=O)n1 | 28.6%
11 | O=C(NCc1ccc([N+](=O)[O-])cc1)Nc1ccc(S(=O)(=O)F)cc1 | 40.4%
12 | COC(=O)[C@@H](C)C[C@H](Cc1ccccc1)NC(=O)c1csc([C@@H](C[C@H](C(C)C)N(C)C(=O)[C@@H](NC(=O)C23CC(NC(C)=O)(C2)C3)C2CC2)OC(C)=O)n1 | 3.05% (active)
13 | Cc1ccc2oc(=O)c3c(c2c1)OC(N)=C(C#N)C3c1ccco1 (centres undefined) | 91.4%
14 | Oc1ccc2c3c1OC1[C@@H](O)CC[C@@]4(O)[C@@H](C2)N(CC2CCC2)CC[C@]314 (some centres undefined) | 99.8%
15 | Fc1c[c-]c(-c2ccccn2)c(F)c1.[CH3-].[Pt+2].c1ccc([PH+](c2ccccc2)c2ccccn2)cc1 | -21.7% (active)
16 | O=C=Nc1ccc(Br)cc1 | 83.1%
17 | CC(C)(NC(=O)c1nn(CCCCCF)c2ccccc12)c1ccccc1 | 93.9%
18 | CC[S][Hg][Cl] | 116%
19 | CN1CC2CCC(C1)C2=O | 106%
20 | O=C1C(=O)c2ccccc2-c2ccccc21 | -85.6% (active)
21 | CC(=O)Nc1ccc(NC(=O)c2ccc([As](O)O)cc2)cc1 | 92.5%
22 | CN1CCc2cc3c(cc2C1O)OCO3 (centres undefined) | 99.4% and 108%
23 | [Au+].[N-]=C=O.c1ccc(CN2[CH-]N(Cc3ccccc3)C(c3ccccc3)=C2c2ccccc2)cc1 | 72.7%
24 | NC(CCl)CCl | 96.8%
25 | C[C@]12CC[C@@H]3c4ccc(Oc5nc(N6CC6)nc(N6CC6)n5)cc4CC[C@H]3[C@@H]1CCC2=O | 30.4%

Row | Compound | growth
26 | CCCCCCCCCC(=O)N[C@@](C)(CC)C(=O)N1CCC[C@H]1C(=O)N[C@@H](CC(C)C)C(=O)N[C@@](C)(CC)C(=O)N[C@@H](CCC(N)=O)C(=O)N[C@H](CCC(N)=O)C(=O)NC(C)(C)C(=O)NC(C)(C)C(=O)N[C@@H](CCC(N)=O)C(=O)N[C@H](CC(C)C)C(=O)N[C@H](CO)CC(C)C | -94.7% (active) and -92.4% (active)
27 | C/C(=C\c1ccn(-c2ccc(N)cc2C(F)(F)F)n1)[C@@H]1C[C@@H]2O[C@]2(C)CCC[C@H](C)[C@H](O)[C@@H](C)C(=O)C(C)(C)[C@@H](O)CC(=O)O1 | 28.6%
28 | CC1=C[C@H]2O[C@@H]3C[C@H]4OC(=O)/C=C\C=C\[C@H]([C@@H](C)O)OCC/C(C)=C/C(=O)OC[C@@]2(CC1)[C@]4(C)[C@]31CO1 | -63.8% (active)
29 | CC[C@H](C)[C@H](NC(=O)c1cnccn1)C(=O)N(C)[C@H](C[C@@H](OC(C)=O)c1nc(C(=O)N[C@@H](Cc2ccccc2)C[C@H](C)C(=O)OC)cs1)C(C)C | 31.5%
30 | CC(=O)O[C@H](C[C@H](C(C)C)N(C)C(=O)[C@@H](NC(=O)[C@H]1CCCN1C)C(C)C)c1nc(C(=O)N[C@@H](Cc2ccccc2)C[C@H](C)C(=O)O)c(C)s1 | 18.7%
31 | CC(=O)[O][Hg][c]1c(N)c(C)cc(C)c1F | -26.7% (active)
32 | Cc1sc2c(c1C)C(c1ccc(Cl)cc1)=N[C@@H](CC(=O)OC(C)(C)C)c1nnc(C)n1-2 | -10.8% (active)
33 | O=C1c2ccccc2C(=O)C(Cl)C1Cl (centres undefined) | -89.9% (active)
34 | Cc1ccc(P(=O)(O)O)cc1 | 88.3%
35 | C/C(=C\c1ccn(-c2ccc(N)c(F)c2)n1)[C@@H]1C[C@@H]2O[C@]2(C)CCC[C@H](C)[C@H](O)[C@@H](C)C(=O)C(C)(C)[C@@H](O)CC(=O)O1 | 10.5%
36 | CCCCOC(=O)c1ccccc1C(=O)O.CCCCOC(=O)c1ccccc1C(=O)O.[Cu+2] | 103%
37 | N#CC(C#N)=Cc1ccc2ccccc2c1 | 105%
38 | CC(C)=CCC/C(C)=C/C=N\N=C(/N)N[N+](=O)[O-] | 103%
39 | [O]=[Sn]([CH]1CCCCC1)[CH]1CCCCC1 | -92.2% (active)
40 | CCOc1cc(/C=N\Nc2nnc(C)n2N)c(C)cc1N(CCCl)CCCl | -21.1% (active)
41 | O=[N+]([O-])c1ccc([Se]C2CCCCC2Cl)c([N+](=O)[O-])c1 (centres undefined) | 90.5%
42 | Nc1ccc(OCCNS(=O)(=O)c2cccc(S(=O)(=O)F)c2)c(Cl)c1 | 94.6%
43 | S=P(N1CCCCCC1)(N1CC1)N1CC1 | 105%
44 | CCCCCSC1C2C(=O)C(Br)=CC13CCNc1c(O)c4c5c(c13)=[N+]2CCC=5C=N4 (centres undefined) | -30.5% (active)
45 | COc1cc(C)c(-c2ccc(OC)c(=O)cc2C)c(OC)c1OC | 33.8% and 77.1%
46 | CC1(C)CN1P(=O)(N1CC1(C)C)N1CC1(C)C (centres undefined) | 106%
47 | N#Cc1nc(-c2ccccc2)oc1N1CCC(S(=O)(=O)F)CC1 | 110%
48 | CCC(=O)Nc1ccc(Cl)c(Cl)c1 | 101%
49 | COc1cc(CNCCc2ccc(Cl)cc2)cc(OC)c1O | 43.5%
50 | O=Cc1cn(Cc2ccc(Cl)cc2)c2ccccc12 | -45% (active)

Row | Compound | growth
51 | COC(=O)[C@]12CCC(C)(C)C[C@H]1[C@H]1C(=O)C[C@@H]3[C@@]4(C)C[C@@]5(CC(C)(C)[C@@H]4CC[C@@]3(C)[C@]1(C)CC2)OO[C@@](C)(C(F)(F)F)O5 | 84.5%
52 | CCCCCCCCCCCCCCCCCCn1cc[n+](C)c1 | -42.3% (active) and -20.4% (active)
53 | COc1ccc2c(c1)c(-c1nc(-c3cn(C)c4ncccc34)cs1)cn2CCCCN1CCOCC1 | 35%
54 | O=C1CCC2(O)[C@@H]3Cc4ccc(O)c5c4[C@]2(CCN3Cc2ccoc2)C1O5 (some centres undefined) | 97.3%
55 | c1ccc(-c2ccc3ccccc3[o+]2)cc1 | 94%
56 | CN1C(=O)[C@]23SSC1(C)C(=O)N2[C@H]1Nc2ccccc2C1([C@@]12c4ccccc4N[C@@H]1N1C(=O)C4(C)SS[C@]1(C(=O)N4C)[C@H]2O)[C@@H]3O (some centres undefined) | -88.9% (active)
57 | O=C(CC1(O)C(=O)Nc2ccc(F)cc21)c1ccc(C(=O)NCC2CCC3(CC2)OOC2(CCCCC2)OO3)cc1 (centres undefined) | 47.6%
58 | C[C@@H]1C[C@H]2C(=O)O[C@@H](C)C(NC(=O)[C@H](Cc3cc(F)cc(F)c3)NC(=O)Nc3ccc(OS(=O)(=O)F)cc3)C(=O)N3CCC[C@H]3C(=O)N3CCO[C@H](C)[C@H]3C(=O)N[C@@H](CO)C(=O)N2C1 (some centres undefined) | -7.29% (active)
59 | CCCCCCCCCCCCCCCC[n+]1ccccc1 | -33.2% (active) and -13.9% (active)
60 | CNC12C3C4C1C1C2C3C41C(=O)N[C@H](C(=O)N(C)[C@H](C[C@@H](OC(C)=O)c1nc(C(=O)N[C@@H](Cc2ccccc2)C[C@H](C)C(=O)OC)cs1)C(C)C)C1CC1 (some centres undefined) | -46.5% (active)
61 | COc1ccc(-c2ccc(OC)c(OC)c2OC)cc1 | -20.7% (active)
62 | COC(=O)[C@H](C[C@H](Cc1ccccc1)NC(=O)c1csc([C@@H](C[C@H](C(C)C)N(C)C(=O)[C@@H](NC(=O)[C@H]2CCCCN2C)C(C)C)OC(C)=O)n1)NC(=O)OCc1ccccc1 | 0.51% [8.5 µM] (active)
63 | OCCNC(Cc1ccccc1)c1ccc2c(c1)OCO2 (centres undefined) | 97.7%
64 | C[C@]12C[C@H](O)[C@H]3[C@@H](CCC4=CC(=O)CC[C@@]43C)[C@@H]1CC[C@@H]2O | 99.7%
65 | O=P(Oc1ccc(Cl)cc1)(N1CC1)N1CC1 | 54.1%
66 | COC(=O)[C@@H](C)C[C@H](Cc1ccccc1)NC(=O)c1csc([C@@H](C[C@H](C(C)C)N(C)C(=O)[C@@H](NC(=O)CN(C)C)C2CC2)OC(C)=O)n1 | -0.222% (active)
67 | O=[N+]([O-])c1cc([N+](=O)[O-])c(Nn2c3ccccc3c3ccccc32)c([N+](=O)[O-])c1 | -8.42% (active)
68 | CCCCCCCCCCCCCCCC[N+](C)(C)C | -77.9% (active) and -17% (active)
69 | CCN1C(=O)NC(=O)C(C)(N2C(=O)c3c(F)c(F)c(F)c(F)c3C2=O)C1=O (centres undefined) | -6.73% (active)
70 | CCCC(C)(C)c1ccc2c(c1)OC(C)(C)[C@@H]1CC=C(C)C[C@@H]21 | 97.6%
71 | [Cl][Hg][c]1cc[c]([Hg][Cl])o1 | -0.231% (active)
72 | N#CC(C#N)=C(C#N)C#N | 102%
73 | COC1CC2c3ccccc3C1C(C)=[N+]2C (centres undefined) | 96.4%
74 | C[C@]12CC[C@H](OC3OC(O)C(O)C(O)C3O)C=C1CCC1C2CC[C@]2(C)[C@@H](c3ccc(=O)oc3)CC[C@]12O (some centres undefined) | -63.8% (active)
